PubChem BioAssay (NCATS)
Inconclusive results are not listed. Unmarked numbers belong to inactive results. Activity calls are given as the source filed them. Calls follow the shape of the dose curve; as a rule, active = well fitted cell-killing curve with a large enough effect; inconclusive = small, poorly fitted or top-dose-only effect; inactive = flat fitted curve, though single readings scatter.

Assay: Cell Viability - LYMP2-010 (AID 981); also: nearly all actives have a fitted effect of over 55% in size
Settings: LYMP2-010 lymphoblastoid cell viability, qHTS; series mostly up to 92.2 µM; activity, negative = cytotoxicity: at the top concentration
Source text: NIH Chemical Genomics Center [NCGC]
NIH Molecular Libraries Screening Centers Network [MLSCN]
National Institutes of Environmental Health Sciences [NIEHS]
National Toxicology Program [NTP]
We have developed a 1536-well cell-based assay for quantitative high throughput screening (qHTS) against a number of cell lines to determine in vitro cytotoxicity of small molecules. This particular assay uses a human lymphoblastoid cell line (LYMP2-010) purchased from Coriell Institute for Medical Research.
NCGC Assay Protocol Summary:
The CellTiter-Glo luminescent cell viability assay (Promega) is a homogeneous method to measure the number of viable cells in culture. The end point readout of this assay is based on quantitation of intracellular ATP, an indicator of metabolic activity, using the luciferase reaction. Luciferase catalyzes the oxidation of beetle Luciferin to oxyluciferin and light in the presence of ATP. The luminescent signal is proportional to amount of ATP present.
Using the CellTiter-Glo luminescent cell viability assay, the amount of cellular ATP was measured in the lymphoblastoid cell line with complete culture medium following compound treatment for 24 hours. The assay was performed in opaque white Kalypsys 1536-well plates. In the screen, tetraoctylammonium bromide was used as positive control. Library compounds were measured for their ability to cause acute toxicity in the cell line, as reflected by a decrease in intracellular ATP levels, in a concentration-dependent manner. […] AC50 values were determined from concentration-response data modeled with the standard Hill equation.
qHTS protocol for CellTiter Glo lymphoblastoid cellular assay
[Step] [Parameter] [Value] [Description]
1. Reagent; 5 uL; 2500 lymphoblastoid cells/well
2. Time; 5 hr; 37 C incubation
4. Controls; 23 nL; Tetraoctylammonium bromide 6.4pM to 92 uM
5. Time; 24 hr; 37 C incubation
6. Reagent; 5 uL; CellTiter Glo reagent
7. Time; 30 min; Room Temperature
8. Detection; Luminescence; Viewlux plate reader
Keywords: cell viability, cytotoxicity, lymphoblastoid cell line, luminescence, NTPHTS, NTPHTS_NCGC, NIEHS, DSSTox, MLSMR, MLSCN, NIH Roadmap, qHTS, NCGC
% is scaled to controls: 0 for no effect and ±100 for the full control effect; potency is read from the fitted curve at half-maximal effect.

Structure (SMILES) | activity, negative = cytotoxicity [%] | Potency
C#CCO | -15.8 | –
[CH3][Hg][Cl] | – | 1.58 µM (active)
C=CC(=O)OCC(CO)(COC(=O)C=C)COC(=O)C=C | – | 3.98 µM (active)
N#CSCSC#N | – | 3.98 µM (active)
O=C(O)C1C(C(=O)O)C2(Cl)C(Cl)=C(Cl)C1(Cl)C2(Cl)Cl (stereo not drawn) | -1.59 | –
Clc1ccc(C(c2ccc(Cl)cc2)C(Cl)Cl)cc1 | -7.03 | –
Nc1ccccc1C(=O)OCCc1ccccc1 | -9.35 | –
OC(c1ccc(Cl)cc1)(c1ccc(Cl)cc1)C(Cl)(Cl)Cl | -7.8 | –
C[C@@H]1CC[C@@]2(OC1)O[C@H]1[C@@H](O)[C@H]3[C@@H]4CC[C@H]5C[C@@H](O[C@@H]6O[C@H](CO)[C@H](O[C@@H]7O[C@H](CO)[C@@H](O)[C@H](O[C@@H]8OC[C@@H](O)[C@H](O)[C@H]8O)[C@H]7O[C@@H]7O[C@H](CO)[C@@H](O)[C@H](O[C@@H]8O[C@H](CO)[C@@H](O)[C@H](O)[C@H]8O)[C@H]7O)[C@H](O)[C@H]6O)[C@H](O)C[C@]5(C)[C@H]4CC[C@]3(C)[C@H]1[C@@H]2C | – | 20 µM (active)
c1ccc2cc3c(cc2c1)-c1cccc2cccc-3c12 | -13.1 | –
CN(C)c1ccc(N=O)cc1 | – | 0.631 µM (active)
ClC1=C(Cl)C(Cl)(Cl)C(Cl)=C1Cl | – | 5.01 µM (active)
CC(C)CC(C)Nc1ccc(Nc2ccccc2)cc1 (stereo not drawn) | – | 39.8 µM (active)
O=C(CCl)c1ccccc1 | – | 7.94 µM (active)
O=Nc1ccc(Nc2ccccc2)cc1 | – | 5.01 µM (active)
O=[N+]([O-])C(Br)Br | – | 7.94 µM (active)
CC/C(=C(\c1ccccc1)c1ccc(OCCN(C)C)cc1)c1ccc(O)cc1 | – | 50.1 µM (active)
c1cc(OCC2CO2)cc(OCC2CO2)c1 (stereo not drawn) | – | 31.6 µM (active)
CCCCCCCCn1sccc1=O | – | 2.51 µM (active)
CC(=O)[O-].CC(=O)[O-].O.O.[Cd+2] | – | 39.8 µM (active)
O=[N+]([O-])c1cc(C(F)(F)F)cc([N+](=O)[O-])c1Cl | – | 31.6 µM (active)
[Cd+2].[Cl-].[Cl-] | – | 50.1 µM (active)
FC(F)(F)c1ccc(Cl)cc1 | -9.82 | –
